High-throughput results: PubChem, National Center for Advancing Translational Sciences (NCATS)
Only a selection was taken, and hits are over-represented in it overall.
Methyltransferases: Primary Screen for Target Class Profiling of Small Molecule Inhibitors of Methyltransferases; 25,000 tested, 3.9% active; purified enzyme, MTase-Glo SAH luminescence; active compounds read low; calls only at 40 µM; call rule not given here
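Each enzyme was reacted with SAM and its substrate, with compounds tested once at 40 uM; SAH formed was read by MTase-Glo luminescence.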
Starred values were filed as active, the others as inactive; i = inactive; + = active, no number. % is scaled to controls: 0 for no effect and ±100 for the full control effect.

SMILES	Methyltransferases
N#Cc1cn([C@@H]2O[C@H](CO)[C@H](O)[C@@H]2O)c2ncnc(N)c12	+
CCc1c(C(=O)C(N)=O)c2c(OCC(=O)OC)cccc2n1Cc1ccccc1	i
COc1ccc(C2c3cccn3-c3ccccc3CN2C(=O)Nc2ccc(C)c(F)c2)cc1 (stereo not given)	i
N#Cc1cccc(NC(=O)NC[C@H]2C[C@@H]3CCN2C[C@@H]3CN2CCN(c3ccccn3)CC2)c1	i
COc1ccc(C2c3cccn3-c3ccccc3CN2C(=O)Nc2cccc(C)c2C)cc1OC (stereo not given)	i
COC1CC(O[C@H]2CC[C@]3(C)C4CC[C@]5(C)[C@@H](C6=CC(=O)OC6)[C@@H](OC(C)=O)C[C@]5(O)C4CC[C@@H]3C2)OC(C)C1O[C@@H]1O[C@H](CO)[C@@H](O)[C@H](O)[C@H]1O (stereo not given in full)	i
COCCCNC(=O)N1Cc2ccccc2-n2cccc2C1c1ccccc1Cl (stereo not given)	i
COc1ccc2c3c([nH]c2c1)C(C=C(C)C)N1C(=O)C2CCCN2C(=O)C1C3 (stereo not given)	i
COc1cc(C(=O)O[C@H]2[C@@H]3C=CO[C@@H](O[C@@H]4O[C@H](CO)[C@@H](O)[C@H](O)[C@H]4O)[C@@H]3[C@@]3(CO)O[C@@H]23)ccc1O	+
CNCCc1c[nH]c2ccc(O)cc12	i
Clc1ccc([C@]23CNC[C@H]2C3)cc1Cl	+
CCc1ccc(C2c3cccn3-c3ccccc3CN2C(=O)Nc2cccc(SC)c2)cc1 (stereo not given)	i
NCCc1ccc(O)cc1	+
Cc1c2ccncc2c(C)c2c1[nH]c1ccccc12	+
CCc1ccc(C2c3cccn3-c3ccccc3CN2C(=O)NCc2ccc(C)cc2)cc1 (stereo not given)	i
CCOc1ccccc1NC(=O)N1Cc2ccccc2-n2cccc2C1c1ccc(CC)cc1 (stereo not given)	i
CCc1ccc(NC(=O)N2Cc3ccccc3-n3cccc3C2c2ccc(C)cc2)cc1 (stereo not given)	i
CN(C)c1cc2c(cc1Sc1nc3c(N)nccc3n1CCNCC(C)(C)C)OCO2	+
c1ccc2c(N3CCNCC3)cccc2c1	+
NNC(=O)c1ccc(O)cc1	i
CCOC(=O)c1cccc(NC(=O)N2Cc3ccccc3-n3cccc3C2c2ccccc2Cl)c1 (stereo not given)	i
COc1ccc(NC(=O)N2Cc3ccccc3-n3cccc3C2c2ccc(C)cc2)cc1OC (stereo not given)	i
CC(C)=C1CC[C@]23CO[C@H](C2)[C@@](O)(C(=O)O)CCC13 (stereo not given in full)	i
COc1cc(N2CCN(C)CC2)ccc1N	+
CN1CCC[C@@H]1Cc1c[nH]c2ccc(Nc3ncccc3[N+](=O)[O-])cc12	+
SMILES	Methyltransferases
COc1ccccc1-c1cc([C@H]2CN3CC[C@H]2C[C@@H]3CNS(=O)(=O)c2ccccc2)n(C)n1	i
CC1Oc2cc3c(-c4c(O)cc(O)c5c(O)c6c(cc45)OC(C)C(C)C6=O)c(O)cc(O)c3c(O)c2C(=O)C1C (stereo not given)	+
C=C(CO)C(=O)O[C@H]1CC(=C)[C@@H]2C[C@H](O)C(=C)[C@@H]2[C@H]2OC(=O)C(=C)[C@@H]21	+
CCOC(=O)CNC(=O)N1Cc2ccccc2-n2cccc2C1c1ccccc1C (stereo not given)	i
COc1ccc(C)cc1NC(=O)N1Cc2ccccc2-n2cccc2C1c1ccc(OC)c(OC)c1 (stereo not given)	i
O=C1Nc2ccc3ncsc3c2/C1=C/c1cnc[nH]1	+
COCCCNC(=O)N1Cc2ccccc2-n2cccc2C1c1cccc(C)c1 (stereo not given)	i
CCCCCn1cc(C(=O)Cc2ccccc2OC)c2ccccc21	i
CCc1ccc(C2c3cccn3-c3ccccc3CN2C(=O)Nc2ccc(OC)cc2OC)cc1 (stereo not given)	i
Cc1ccccc1-n1c(Cn2cnc3c(N)ncnc32)nc2cccc(C)c2c1=O	i
O=C1C=CC[C@@H]2[C@H]3CCCN4CCC[C@@H](CN12)[C@@H]34	i
COCCCNC(=O)N1Cc2ccccc2-n2cccc2C1c1ccc(OC)c(OC)c1 (stereo not given)	i
C=C[C@H]1CN2CC[C@H]1C[C@@H]2[C@@H](O)c1ccnc2ccccc12	i
CC1CCCC(O)CC(=O)Cc2cc(O)cc(O)c2C(=O)O1 (stereo not given)	i
COc1ccc(C2c3cccn3-c3ccccc3CN2C(=O)Nc2cc(OC)ccc2OC)cc1 (stereo not given)	i
COc1ccc(CNC(=O)/C=C/c2ccc3[nH]cc(CCN(C)C)c3c2)cc1	+
CC(=O)OC[C@]12C[C@H](O)C(C)=C[C@H]1O[C@@H]1[C@H](O)[C@@H](OC(C)=O)[C@@]2(C)[C@]12CO2	i
COc1ccc(C2c3cccn3-c3ccccc3CN2C(=O)Nc2cccc(Cl)c2)cc1 (stereo not given)	i
CCOC(=O)c1cccc(NC(=O)N2Cc3ccccc3-n3cccc3C2C)c1 (stereo not given)	i
CCOc1ccc(NC(=O)N2Cc3ccccc3-n3cccc3C2c2ccc(SC)cc2)cc1 (stereo not given)	i
CCCCCOc1cc2c(cc1-c1cc(/C=C/C(=O)O)ccc1O)C(C)(C)CCC2(C)C	+
CCCN(CCC)[C@@H]1CCc2cccc(O)c2C1	i
N[C@@H](Cn1oc(=O)[nH]c1=O)C(=O)O	i
Cc1ccc(NC(=O)N2Cc3ccccc3-n3cccc3C2c2cccs2)c(Cl)c1 (stereo not given)	i
COC1C(O)C(C)OC(OC2C(CO)O[C@@H](O[C@@H]3CC4CCC5C(CC[C@]6(C)[C@@H](C7=CC(=O)OC7)CC[C@]56O)[C@@]4(C)[C@H](OC(C)=O)C3)C(O)C2O)C1O (stereo not given in full)	i
SMILES	Methyltransferases
COc1ccc(C2c3cccn3-c3ccccc3CN2C(=O)Nc2cc(C)cc(C)c2)cc1OC (stereo not given)	i
COc1ccc(C2c3cccn3-c3ccccc3CN2C(=O)Nc2ccccc2F)cc1 (stereo not given)	i
CCC1c2cccn2-c2ccccc2CN1C(=O)Nc1ccccc1OC (stereo not given)	i
COCc1cn(C[C@H]2C[C@@H]3CCN2C[C@@H]3C(=O)NCc2ccco2)nn1	i
O=C(Nc1ccc(F)cc1)N1Cc2ccccc2-n2cccc2C1c1ccccc1 (stereo not given)	i
COc1ccc(OC)c(NC(=O)N2Cc3ccccc3-n3cccc3C2c2ccc(N(C)C)cc2)c1 (stereo not given)	i
Cc1ccc(NC(=O)N2Cc3ccccc3-n3cccc3C2c2ccc(N(C)C)cc2)cc1C (stereo not given)	i
COc1cc(O)c2c(c1)CCC[C@@H](O)[C@H](O)C(=O)/C=C\C[C@H](C)OC2=O	i
CCOc1ccc(C2c3cccn3-c3ccccc3CN2C(=O)Nc2cccc(C(F)(F)F)c2)cc1 (stereo not given)	i
Cc1o[nH]c(=O)c1CC(N)C(=O)O (stereo not given)	i
CCC1c2cccn2-c2ccccc2CN1C(=O)Nc1ccc(Br)cc1F (stereo not given)	i
CCc1ccc(NC(=O)N2Cc3ccccc3-n3cccc3C2C(C)C)cc1 (stereo not given)	i
COc1ccc(C2c3cccn3-c3ccccc3CN2C(=O)Nc2ccccc2)cc1OC (stereo not given)	i
C=C[C@H]1CN2CC[C@H]1C[C@@H]2CNCc1ccc2c(c1)OCO2	i
C[C@@H]1O[C@@H](O[C@H]2CC[C@@]3(C)C(CC[C@@H]4C3CC[C@]3(C)[C@@H](C5=CC(=O)OC5)CC[C@]43O)C2)[C@H](O[C@@H]2O[C@H](CO)[C@@H](O)[C@H](O)[C@H]2O)[C@H](O)[C@H]1O (stereo not given in full)	i
